Experimental data from the supplement of paper PMC8540655.
Unmarked numbers belong to inactive results.

The molecules below were run on Aedes aegypti larvae (assay: larval motility relative to same well at 0 h (fraction); higher = more motile (less active compound), active = 0.4 or less). Conditions: 10 µM; 2 h.
Experimental: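 MMV Pandemic Response Box compounds were tested at 10 µM (1% v/v DMSO) on Aedes aegypti larvae (18-24 h after hatching, about 10 per well, 96-well plates). Motility was quantified with INVAPP (200-frame movies) at 0, 2 and 24 h. Each well's motility was divided by its own 0 h score, and the median of 3 independent screens is reported.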

Compared with `CCC(C)NCC(O)Cn1c2ccc(Cl)cc2c2cc(Cl)ccc21` (stereo not given), `CC(C)(C)c1cc(C(=O)/C(C#N)=N/Nc2cccc(Cl)c2)no1` is higher in larval motility: 0.799 for the first, 1.14 for the second.

Compared with `O=C(Nc1ccc(N2CCN(C(=O)c3ccccc3)CC2)cc1)c1ccc2c(c1)OCO2`, `O=C(NNC(=S)Nc1ccc(Cl)cc1)c1ccncc1` is lower in larval motility: 0.946 for the first, 0.695 for the second.

Going from `CCc1cc(Cc2cnc(N)nc2N)cc2c1N(C)CCC2C` (stereo not given) to `CCCC1(C2CC2)c2cc(Cl)ccc2NC(=O)N1C` (stereo not given), the larval motility falls from 0.948 to 0.846.

First: CC(C)(C)OC(=O)NCc1ccc(C(=O)N[C@H]2CCOC2=O)cc1
Second: CC1(C)CC(NC(=O)C(=O)Nc2ccc(Cl)cc2)CC(C)(C)N1
The larval motility of the first is lower: 0.701 for the first, 0.977 for the second.

Going from `Cc1ccn2c(C(=O)NCc3ccccc3)c(C)nc2c1` to `CC1(C)Cc2c(C#N)c(SCCc3ccccc3)nc(N3CCOCC3)c2CO1`, the larval motility falls from 1.47 to 0.485.

Compared with `O=C1CCC(N2C(=O)c3ccccc3C2=O)C(=O)N1` (stereo not given), `CO[C@@]1(NC(=O)Cc2cccs2)C(=O)N2C(C(=O)O)=C(COC(N)=O)CS[C@@H]21` is lower in larval motility: 1.17 for the first, 0.909 for the second.

First: c1cnc(NCc2ccc(CNc3ncccn3)cc2)nc1
Second: CC(C)c1ccc(COc2cccc(-c3cc(S(C)=O)c(C#N)c(=O)[nH]3)c2)cc1 (stereo not given)
The larval motility of the first is higher: 1.23 for the first, 0.682 for the second.

First: CCCCC(CC)CNC(=N)NC(=N)NCCCCCCNC(=N)NC(=N)NCC(CC)CCCC (stereo not given)
Second: CCCCCCCCCN1C[C@@H](O)[C@H](O)[C@@H](O)[C@@H]1CO
The larval motility of the first is lower: 0.646 for the first, 0.996 for the second.

Going from `CCCCCCCCC(CP(=O)(O)C(C)N)C(=O)O` (stereo not given) to `NC(=O)[C@@H]1CC[C@@H]2CN1C(=O)N2OS(=O)(=O)O`, the larval motility rises from 0.654 to 1.06.

Compared with `FC(F)(F)Oc1ccc(Nc2ccc3cccc(Cl)c3n2)cc1`, `Nc1nc(O)c2ncn(COCCO)c2n1` is higher in larval motility: 0.563 for the first, 0.732 for the second.

Same assay, conditions: 10 µM; 24 h

Going from `CCC(C)NCC(O)Cn1c2ccc(Cl)cc2c2cc(Cl)ccc21` (stereo not given) to `CC(C)(C)c1cc(C(=O)/C(C#N)=N/Nc2cccc(Cl)c2)no1`, the larval motility rises from 1 to 1.21.

First: O=C(Nc1ccc(N2CCN(C(=O)c3ccccc3)CC2)cc1)c1ccc2c(c1)OCO2
Second: O=C(NNC(=S)Nc1ccc(Cl)cc1)c1ccncc1
The larval motility of the first is higher: 0.971 for the first, 0.45 for the second.

Compared with `CCc1cc(Cc2cnc(N)nc2N)cc2c1N(C)CCC2C` (stereo not given), `CCCC1(C2CC2)c2cc(Cl)ccc2NC(=O)N1C` (stereo not given) is lower in larval motility: 0.898 for the first, 0.863 for the second.

Compared with `CC(C)(C)OC(=O)NCc1ccc(C(=O)N[C@H]2CCOC2=O)cc1`, `CC1(C)CC(NC(=O)C(=O)Nc2ccc(Cl)cc2)CC(C)(C)N1` is higher in larval motility: 0.769 for the first, 0.896 for the second.

Going from `Cc1ccn2c(C(=O)NCc3ccccc3)c(C)nc2c1` to `CC1(C)Cc2c(C#N)c(SCCc3ccccc3)nc(N3CCOCC3)c2CO1`, the larval motility falls from 2.35 to 1.28.

Going from `O=C1CCC(N2C(=O)c3ccccc3C2=O)C(=O)N1` (stereo not given) to `CO[C@@]1(NC(=O)Cc2cccs2)C(=O)N2C(C(=O)O)=C(COC(N)=O)CS[C@@H]21`, the larval motility rises from 1.13 to 1.17.

Compared with `c1cnc(NCc2ccc(CNc3ncccn3)cc2)nc1`, `CC(C)c1ccc(COc2cccc(-c3cc(S(C)=O)c(C#N)c(=O)[nH]3)c2)cc1` (stereo not given) is lower in larval motility: 0.598 for the first, 0.447 for the second.

Going from `CCCCC(CC)CNC(=N)NC(=N)NCCCCCCNC(=N)NC(=N)NCC(CC)CCCC` (stereo not given) to `CCCCCCCCCN1C[C@@H](O)[C@H](O)[C@@H](O)[C@@H]1CO`, the larval motility rises from 1.07 to 1.3.

Compared with `CCCCCCCCC(CP(=O)(O)C(C)N)C(=O)O` (stereo not given), `NC(=O)[C@@H]1CC[C@@H]2CN1C(=O)N2OS(=O)(=O)O` is higher in larval motility: 1.09 for the first, 1.3 for the second.

Work on `Nc1nc(O)c2ncn(COCCO)c2n1` yielded a larval motility of 0.823.

In the case of `FC(F)(F)Oc1ccc(Nc2ccc3cccc(Cl)c3n2)cc1`, the larval motility is reported as 0.29 (active).
